Source: PubChem BioAssay
This is a sample that favours compounds with a hit; in the whole collection about 19% have one here.
IL-1B inflam inh – blocks inflammasome-driven IL-1 beta release; THP-1 LPS/ATP IL-1B secretion, AlphaLISA, 16 h; stronger effect = lower value; activity change, % at 57.5 µM; 4.7% of 360,000 active; in the data active = activity change below about -50%; inconclusive = mostly about -30% to -49%
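THP-1 cells pretreated 1 hr with compounds (up to 57.5 uM final), then stimulated with LPS (250 ng/mL final) plus ATP (1.25 mM final); secreted IL-1B measured by AlphaLISA after 16 hr, decreased signal indicating inhibition.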
DT40 TDP1 no CPT – qHTS for Inhibitors of human tyrosyl-DNA phosphodiesterase 1 (TDP1): qHTS in cells in absence of CPT; DT40 Tdp1-/- hTDP1 cells, no CPT, ATP luminescence, 48 h; Potency, µM (top dose mostly 46.2 µM), for the others: at the highest dose activity change, negative = growth inhibition, actives largely listed as inhibitors; 15% of 420,000 active; also: potency is read from the fitted curve at half-maximal effect; nearly all actives have a fitted effect of over 55% in size
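Growth kinetics read by CellTiter-Glo luminescence after ≥48 hr at 37 °C. Cells: DT40 Tdp1-/- stably carrying human TDP1, 400 per well, compound exposure in the absence of CPT (DMSO vehicle).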
uPA surface inh – inhibitors of cell surface uPA generation; AID 540303; cell surface uPA generation assay, qHTS; Potency, µM (top dose mostly 38.3 µM), inactives show top-dose activity change, negative = inhibition, hits mostly inhibitors; 0.31% of 330,000 active; active = well fitted inhibition curve with a large enough effect; inconclusive = small, poorly fitted or top-dose-only effect; inactive = no such curve, though single readings can be large or run the other way; tested in mouse RAW 264.7 cells; also: potency is read from the fitted curve at half-maximal effect; nearly all actives have a fitted effect of over 55% in size
DT40 TDP1 CPT – DT40-hTDP1 cell growth loss with CPT; chicken DT40 Tdp1-/-;hTDP1 cells + 20 nM CPT, ATP luminescence, 48 h; Potency, µM (titrated, usually from 46.2 µM), inactives show top-dose activity change, negative = growth inhibition, actives largely listed as inhibitors; 12% of 420,000 active; AID 686979; also: potency is read from the fitted curve at half-maximal effect; nearly all actives have a fitted effect of over 55% in size
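Chicken DT40 Tdp1-/- cells complemented with human TDP1, 400 cells/well, exposed to compounds plus 20 nM camptothecin for at least 48 h at 37 C; viability read as ATP content by CellTiter-Glo luminescence.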
HT1080 IDH1KD tx – kills HT-1080 cells with IDH1 knockdown. HT-1080 IDH1 knockdown viability, ATP luminescence, 48 h. Potency, µM (titrated, usually from 46.1 µM), for inactives: top-dose activity, negative = toxicity, actives largely listed as cytotoxic. 2% of 360,000 active. AID 686971;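 also: potency is read from the fitted curve at half-maximal effect; 0% = DMSO wells and -100% = cell-free medium wells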
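CellTiter-Glo luminescence after 48 h compound exposure at 37 degrees C of IDH1-knockdown HT-1080 cells in 5% FBS RPMI. %Activity scaled between DMSO wells and cell-free media wells, with curves fitted and assigned curve classes.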
HT1080NT lethal – kills 2HG-producing HT-1080-NT fibrosarcoma cells. HT-1080-NT fibrosarcoma viability, CellTiter-Glo ATP luminescence, 48 h. Potency, µM (doses to about 46.1 µM), inactives show at the highest dose activity, negative = less viability, most hits filed as cytotoxic. 1.6% of 360,000 active. AID 686970;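 also: NT is the 2HG producing partner of a matched IDH1 knockdown line; potency is read from the fitted curve at half-maximal effect; 0% = DMSO-treated cells and -100% = media-only wells without cells; nearly all actives have a fitted effect of over 55% in size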
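Viability of the 2HG-overproducing fibrosarcoma line after 48 hours of compound exposure at 37 degrees C was determined by luminescence with CellTiter-Glo, and concentration-effect curves were then fitted and categorized.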
* hit, by the source's call; i = inactive; u = inconclusive; x = not tested or not shown. Unless noted, calls follow the shape of the dose curve; as a rule, active = well fitted curve in the direction sought with a large enough effect; inconclusive = small, poorly fitted or top-dose-only effect, or another doubt; inactive = no such curve, though single readings can be large; an effect the other way counts as inactive or inconclusive. Unless noted, % is scaled to controls: 0 for no effect and ±100 for the full control effect.

SMILES	IL-1B inflam inh	DT40 TDP1 no CPT	uPA surface inh	DT40 TDP1 CPT	HT1080 IDH1KD tx	HT1080NT lethal
CCNC(=O)c1c(NC(=O)c2nc(SC)ncc2Cl)sc2c1CCCC2	x	u	x	-25%	x	x
CCCN(CC(=O)Nc1ccccc1C)C(=O)c1ccc(-c2ccc([N+](=O)[O-])cc2)o1	-4	21µM*	-12%	u	0%	-4%
CSc1ccc(CNC(=O)Cn2c(-c3cccs3)cc3cc(F)ccc32)cc1	x	u	x	-28%	x	x
CN(CC(=O)Nc1cccc(F)c1)C(=O)c1cn(-c2ccccc2)nc1-c1ccccc1	u	u	10%	u	-6%	-3%
COCCNC(=O)c1cccc2c(-c3ccnn3C)coc12	64	u	x	u	1%	5%
CCC1CCc2c(sc(NC(=O)C3c4ccccc4Oc4ccccc43)c2C(=O)OC)C1 (configuration not stated)	x	10µM*	x	u	x	x
CCOC(=O)c1nc(Nc2ccc(C(=O)OCC(C)C)cc2)c2ccccc2n1	x	6.5µM*	x	6.5µM*	x	x
CCOC(=O)/C(=C\C=C1/Sc2ccccc2N1CC)C(C)=O	u	12µM*	7%	u	-14%	-19%
CCCOc1ccc(CNC(=O)CN2C(=O)c3cccnc3Oc3ccc(C)cc32)cc1	x	u	x	23µM*	x	x
CN(CC(=O)Nc1ccc(F)cc1)C(=O)c1cccc(S(=O)(=O)N2CCN(c3ccccc3)CC2)c1	i	21µM*	-6%	16µM*	-14%	-1%
CCn1c(SCC(=O)Nc2cc(C(C)(C)C)nn2-c2ccccc2)nnc1-c1cccs1	-83*	u	-4%	-29%	-8%	-4%
CC(OC(=O)CSc1ccc([N+](=O)[O-])cc1)C(=O)NC1CC1 (configuration not stated)	9	-10%	7%	-10%	-7%	-1%
CCCCN1C(=O)C(=O)N(CC(=O)c2cc(C)n(-c3cc(C)on3)c2C)C1=O	-20	9%	-5%	-8%	-1%	3%
CC1(C)CC(=O)C(C(C2=C(O)CC(C)(C)CC2=O)c2ccc([N+](=O)[O-])cc2)C(=O)C1 (configuration not stated)	14	-16%	0%	u	0%	-7%
CC(C)CN1CCC2(CC1)CCN(C(=O)c1cccc(F)c1)CC2	x	-15%	x	-6%	x	x
CCOc1ccc(/C=N/NC(=O)c2ccncc2)cc1OC	11	-8%	x	1%	-4%	2%
COc1cc(Cl)c(C)cc1NC(=O)c1ccccc1NC(=O)CN1CCN(c2ccccn2)CC1	-66*	26µM*	5%	18µM*	-19%	u
O=C(CCN1C(=O)/C(=C/c2ccc(Cl)cc2)SC1=S)NC1C=CS(=O)(=O)C1 (configuration not stated)	14	u	5%	-13%	-1%	-9%
Cc1cc(C)n(CCC(=O)N/N=C/c2ccc(Br)c([N+](=O)[O-])c2)n1	-93*	-28%	-4%	-5%	-26%	u
COc1ccc(CN2CCN(C(=O)CCC(=O)Nc3nnc(C4CCCCC4)s3)CC2)cc1F	-22	u	-6%	16µM*	-12%	-17%
O=C(O)c1cccc2c1C(=O)c1ccccc1-2	x	-16%	5%	3%	u	10%
Cn1c(CNC(=O)OC(C)(C)C)nnc1SCC(=O)N1CCOCC1	24	2%	4%	-7%	-2%	-6%
COc1ccc(CN2C(=O)C(CC(=O)NCC3CCCCC3)CC(C(=O)N(C(C)C)C(C)C)=C2C)cc1 (configuration not stated)	7	u	x	u	3%	-2%
Cn1ccc2cc(S(=O)(=O)N3CCCC(C(=O)NCc4ccccc4)C3)ccc21 (configuration not stated)	x	6%	x	-28%	x	x
CCN1CCN(S(=O)(=O)c2ccc(Cl)c(C(=O)NCCc3ccccc3)c2)CC1	-14	-22%	1%	-7%	-6%	-11%
SMILES	IL-1B inflam inh	DT40 TDP1 no CPT	uPA surface inh	DT40 TDP1 CPT	HT1080 IDH1KD tx	HT1080NT lethal
N#C/C(=C\c1cc2ccccc2nc1N1CCOCC1)C(=O)Nc1ccc(N2CCOCC2)cc1	12	16µM*	9%	13µM*	-2%	-3%
CSc1cccc(NC(=O)C2CCCN2S(=O)(=O)c2ccc(Br)s2)c1 (configuration not stated)	0	23µM*	x	u	u	u
COCC1CCN(C(=O)c2ccc3nc(Cc4cccc(Cl)c4)oc3c2)CC1	-9	18µM*	x	21µM*	-8%	-3%
Cc1cccc2cc(C#N)c(N3CCN(C)CC3)nc12	-28	26µM*	0%	u	u	-22%
Cc1cc(-c2nnc3n2N=C(c2ccc(-c4ccccc4)cc2)CS3)n[nH]1	-62*	15µM*	6%	23µM*	u	23µM*
Cc1nn(CC(=O)NCc2ccco2)c(=O)c2cc3ccccc3n12	x	-9%	x	3%	x	x
O=C(CNC(=O)C1CCCCC1)NCc1ccco1	23	-7%	1%	10%	21%	2%
CC(C)c1ccc(NC(=O)CCCc2nc(-c3ccc(Cl)cc3)no2)cc1	x	-22%	x	-25%	x	x
COc1cccc(CNC(=O)Cn2c(=O)oc3cc(S(=O)(=O)N4CCCC4)ccc32)c1	x	23µM*	x	u	x	x
CCc1ccc(NS(=O)(=O)c2ccc(-c3cc(C)no3)cc2)cc1	x	13µM*	x	13µM*	x	x
Cc1cc(N2CCCC2)ccc1/C=C1\NC(=S)N(C)C1=O	-10	3.3µM*	-10%	4.6µM*	-13%	-3%
O=C(NCc1ccc(F)cc1)c1cccc(S(=O)(=O)N2CCOCC2)c1	-5	15%	-9%	2%	19%	4%
CC(=O)N(c1ccc(C)cc1)c1nc(C)cc(C)c1C#N	7	-9%	-3%	3%	-1%	-5%
